Several values for one entry are separate records, joined by “and”; a condition that tells them apart may be missing. Equal entries are not always repeated. Records with an inconclusive call do not appear. Activity calls are given as the source filed them. Unless noted, calls follow the shape of the dose curve; as a rule, active = well fitted curve in the direction sought with a large enough effect in the repeat runs; inconclusive = weak or mixed curves; inactive = no such curve, though single readings can be large; an effect the other way counts as inactive or inconclusive.
What was measured:
[1] = qHTS assay to identify small molecule agonists of H2AX - cell viability counter screen (AID 1224847; calls by dose curve;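 also: wild-type CHO-K1 cells; top concentration of the series differs between compounds; nearly all actives have a fitted effect of over 30% in size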)
How it was run: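 For this counter screen, overnight-attached CHO-K1 cells received test compounds (15 concentrations, 0.76% DMSO final); 3 hr later at 37C, CellTiter-Glo reagent was added and luminescence recorded after 30 min at room temperature.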

[2] = qHTS RealTime-Glo MT Cell Viability Assay in HEK293 cells - 32 hour (AID 1224868); also: top concentration of the series differs between compounds; nearly all actives have a fitted effect of over 50% in size
How it was run: (§1)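 Luminescence generated by NanoLuc from substrate produced by living HEK293 cells served as the viability signal. Each value reflects the reading at its stated time point during continuous 40 h compound exposure at 37 C.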

[3] = A CellTox Green Cytotoxicity Assay to monitor cytotoxicity in HEK293 cells - 0 hour (AID 1224869); also: nearly all actives have a fitted effect of over 50% in size
How it was run: (§2)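 Tox21 screen in HEK293: membrane-impermeant cyanine dye fluoresces on binding dead-cell DNA; compound pinned 5 h post-seeding, plates held at 37 C, signal read repeatedly through 40 h.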

[4] = qHTS RealTime-Glo MT Cell Viability Assay in HepG2 cells - 40 hour (AID 1224870); also: nearly all actives have a fitted effect of over 50% in size
How it was run: (§3)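 HepG2 cells mixed with RealTime-Glo MT reagents (NanoLuc plus cell-permeant prosubstrate) were seeded at 600 cells/well, incubated 5 h at 37 C/5% CO2, then pinned with compounds in DMSO; nonlytic luminescence tracked viability during 40 h treatment.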

[5] = A CellTox Green Cytotoxicity Assay to monitor cytotoxicity in HEK293 cells - 40 hour (AID 1224871); also: nearly all actives have a fitted effect of over 45% in size
How it was run: as §2

[6] = qHTS RealTime-Glo MT Cell Viability Assay in HEK293 cells - 16 hour (AID 1224872); also: top concentration of the series differs between compounds; nearly all actives have a fitted effect of over 50% in size
How it was run: as §1

[7] = qHTS RealTime-Glo MT Cell Viability Assay in HEK293 cells - 40 hour (AID 1224874); settings: RealTime-Glo luminescence; max response: hits give low values; also: nearly all actives have a fitted effect of over 50% in size
How it was run: (§4)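 HEK293 + NanoLuc + prosubstrate, 600 cells/well; 5 h, 37 C/5% CO2; compound 23 nL in DMSO by pintool; 37 C; luminescence read at 0, 8, 16, 24, 32 and 40 h time points.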

[8] = A CellTox Green Cytotoxicity Assay to monitor cytotoxicity in HEK293 cells - 24 hour (AID 1224875); also: series mostly up to about 77 µM; nearly all actives have a fitted effect of over 45% in size
How it was run: as §2

[9] = A CellTox Green Cytotoxicity Assay to monitor cytotoxicity in HepG2 cells - 16 hour (AID 1224876); also: nearly all actives have a fitted effect of over 45% in size
How it was run: (§5)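 Measurements at 0, 8, 16, 24, 32 and 40 h of treatment captured CellTox Green fluorescence in HepG2 cells that had been co-plated with reagent and preincubated 5 h at 37 C/5% CO2.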

[10] = qHTS RealTime-Glo MT Cell Viability Assay in HepG2 cells - 32 hour (AID 1224877); also: nearly all actives have a fitted effect of over 55% in size
How it was run: (§6)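 Tox21 10K library screened in qHTS format on HepG2 cells carrying RealTime-Glo reagents. Compounds were added after a 5 h preincubation, and the luminescent signal from continuous culture was measured repeatedly during 40 h treatment.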

[11] = A CellTox Green Cytotoxicity Assay to monitor cytotoxicity in HepG2 cells - 24 hour (AID 1224878); also: nearly all actives have a fitted effect of over 45% in size
How it was run: as §5

[12] = A CellTox Green Cytotoxicity Assay to monitor cytotoxicity in HepG2 cells - 40 hour (AID 1224879); also: nearly all actives have a fitted effect of over 40% in size
How it was run: as §5

[13] = qHTS RealTime-Glo MT Cell Viability Assay in HEK293 cells - 0 hour (AID 1224880)
How it was run: as §4

[14] = A CellTox Green Cytotoxicity Assay to monitor cytotoxicity in HEK293 cells - 32 hour (AID 1224881); also: nearly all actives have a fitted effect of over 40% in size
How it was run: as §2

[15] = A CellTox Green Cytotoxicity Assay to monitor cytotoxicity in HepG2 cells - 0 hour (AID 1224882); also: nearly all actives have a fitted effect of over 35% in size
How it was run: as §5

[16] = A CellTox Green Cytotoxicity Assay to monitor cytotoxicity in HepG2 cells - 32 hour (AID 1224883); also: nearly all actives have a fitted effect of over 50% in size
How it was run: as §5

[17] = qHTS RealTime-Glo MT Cell Viability Assay in HepG2 cells - 8 hour (AID 1224873); also: nearly all actives have a fitted effect of over 55% in size
How it was run: as §3

[18] = qHTS RealTime-Glo MT Cell Viability Assay in HepG2 cells - 24 hour (AID 1224867); also: nearly all actives have a fitted effect of over 50% in size
How it was run: as §6
% is scaled to controls: 0 for no effect and ±100 for the full control effect.

C=C(C)C(=O)OCCOCCOCCOC(=O)C(=C)C
inactive: Potency [1] | Potency [2] | outcome [3] | outcome [4] | Potency [5] | Potency [6] | max response [7] -0.0416% and 6.25% | Potency [8] | Potency [9] | outcome [10] | Potency [11] | Potency [12] | Potency [13] | Potency [14] | outcome [15] | Potency [16]

COc1ccc2cc([C@H](C)C(=O)O)ccc2c1
inactive: Potency [1] | Potency [2] | outcome [3] | outcome [4] | Potency [5] | Potency [6] | outcome [17] | max response [7] 5.06% and -0.971% | Potency [8] | Potency [9] | outcome [10] | Potency [11] | Potency [12] | Potency [13] | Potency [14] | outcome [15] | Potency [16]

CCCCCCCCC/C=C/CC1CC(=O)OC1=O (configuration not stated)
inactive: Potency [1] | outcome [3] | outcome [4] | Potency [5] | Potency [6] | max response [7] -19.7% and -2.36% | Potency [8] | Potency [9] | outcome [10] | Potency [11] | Potency [12] | Potency [13] | Potency [14] | outcome [15] | Potency [16]

COc1ccc(Cl)cc1C(=O)NCCc1ccc(S(=O)(=O)NC(=O)NC2CCCCC2)cc1
inactive: Potency [1] | outcome [3] | outcome [4] | Potency [5] | Potency [6] | outcome [17] | max response [7] -19.9% and -25.1% | Potency [8] | Potency [9] | outcome [10] | Potency [11] | Potency [12] | Potency [14] | outcome [15] | Potency [16]

C[Si](O[Si](C)(C)C)O[Si](C)(C)C
inactive: Potency [1] | outcome [3] | outcome [4] | Potency [5] | Potency [6] | outcome [17] | max response [7] 1.67% and 1.77% | Potency [9] | outcome [10] | Potency [11] | Potency [12] | Potency [13] | Potency [14] | outcome [15] | Potency [16]

CCCCCCCC(=O)OC
inactive: Potency [1] | outcome [18] | outcome [3] | outcome [4] | Potency [5] | outcome [17] | max response [7] -1.2% and 5.05% | Potency [8] | Potency [9] | outcome [10] | Potency [11] | Potency [12] | Potency [13] | Potency [14] | outcome [15] | Potency [16]

C[C@H]1C[C@H]2[C@@H]3CCC4=CC(=O)C=C[C@]4(C)[C@@]3(F)[C@@H](O)C[C@]2(C)[C@@]1(O)C(=O)CO
inactive: Potency [1] | outcome [3] | outcome [4] | Potency [5] | max response [7] -12.6% and 0.279% | Potency [9] | outcome [10] | Potency [11] | Potency [12] | Potency [13] | Potency [14] | outcome [15] | Potency [16]

CC(=O)Nc1cccc(O)c1
inactive: Potency [1] | outcome [18] | outcome [3] | outcome [4] | Potency [5] | outcome [17] | max response [7] -14.2% and 4.42% | Potency [9] | outcome [10] | Potency [11] | Potency [12] | Potency [13] | Potency [14] | outcome [15] | Potency [16]

CC(=O)OCC(=O)[C@@]12N=C(C)O[C@@H]1C[C@H]1[C@@H]3CCC4=CC(=O)C=C[C@]4(C)[C@H]3[C@@H](O)C[C@@]12C
inactive: Potency [1] | outcome [18] | outcome [3] | outcome [4] | Potency [5] | outcome [17] | max response [7] -2.48% and 0.51% | Potency [9] | outcome [10] | Potency [11] | Potency [12] | Potency [13] | Potency [14] | outcome [15] | Potency [16]

O=C(O)CCCCCCCCCCC(=O)O
inactive: Potency [1] | outcome [3] | outcome [4] | Potency [5] | Potency [6] | outcome [17] | max response [7] -3.15% and -61.6% | Potency [8] | Potency [9] | outcome [10] | Potency [11] | Potency [12] | Potency [13] | Potency [14] | outcome [15] | Potency [16]

O=C=NCCCCCCN=C=O
inactive: Potency [1] | Potency [2] | outcome [3] | outcome [4] | Potency [5] | Potency [6] | outcome [17] | max response [7] 4.38% | Potency [8] | Potency [9] | outcome [10] | Potency [11] | Potency [12] | Potency [13] | Potency [14] | outcome [15] | Potency [16]

CC(=O)c1ccccc1
inactive: Potency [1] | Potency [2] | outcome [3] | outcome [4] | Potency [5] | Potency [6] | max response [7] 0.254% and 9.46% | Potency [9] | outcome [10] | Potency [11] | Potency [12] | Potency [13] | Potency [14] | outcome [15] | Potency [16]

CN(C)CCC(c1ccccc1)c1ccccn1 (configuration not stated)
inactive: Potency [1] | Potency [2] | outcome [3] | outcome [4] | Potency [5] | Potency [6] | outcome [17] | max response [7] 7.85% and 1.55% | Potency [8] | Potency [9] | outcome [10] | Potency [11] | Potency [12] | Potency [13] | Potency [14] | outcome [15] | Potency [16]

Source: PubChem BioAssay (Tox21)
